Shown are actives, neighbours in structure and some others; about 19% of the full set was active somewhere.
TDP1 block: blocks human tyrosyl-DNA phosphodiesterase 1. Q9NUW8. recombinant TDP1, AlphaScreen DNA substrate cleavage. Potency, µM (series often up to 130 µM), most hits filed as inhibitors. 350,000 compounds, 0.28% hits; also: nearly all actives have a fitted effect of over 40% in size
Target sequence (Q9NUW8 whole entry, looked up): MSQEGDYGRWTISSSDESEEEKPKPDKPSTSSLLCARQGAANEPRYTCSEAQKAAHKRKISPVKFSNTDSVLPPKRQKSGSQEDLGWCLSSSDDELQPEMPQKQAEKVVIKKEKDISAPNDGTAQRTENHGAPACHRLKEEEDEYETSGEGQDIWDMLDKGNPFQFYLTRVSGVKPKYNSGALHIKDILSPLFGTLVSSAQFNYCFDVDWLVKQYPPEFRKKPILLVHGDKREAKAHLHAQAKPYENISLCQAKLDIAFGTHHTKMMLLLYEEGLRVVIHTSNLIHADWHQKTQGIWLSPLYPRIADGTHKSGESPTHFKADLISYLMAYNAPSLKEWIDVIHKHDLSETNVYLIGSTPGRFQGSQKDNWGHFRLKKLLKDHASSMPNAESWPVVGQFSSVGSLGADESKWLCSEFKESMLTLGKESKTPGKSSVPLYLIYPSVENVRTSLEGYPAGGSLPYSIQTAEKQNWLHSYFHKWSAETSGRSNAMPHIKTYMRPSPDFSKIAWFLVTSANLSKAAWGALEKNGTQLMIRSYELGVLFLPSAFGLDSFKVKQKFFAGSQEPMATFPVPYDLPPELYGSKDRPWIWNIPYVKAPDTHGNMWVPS
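AlphaScreen read-out: signal falls as enzyme removes the 3' tyrosine-FITC from a 5'-biotinylated DNA oligo (15 nM, 5 min, RT). Enzyme was E. coli-made recombinant Tdp1 at 1 nM, exposed to compound for 15 min beforehand; beads 10 ug/ml, 10 min.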
ELG1 DNA repair: ELG1-dependent DNA repair inhibition | HEK293T ELG1-luciferase reporter, luminescence, 16 h; DNA damage induced by 5-fluorouridine | AID 504467 | 330,000 compounds, 2.3% hits | Potency, µM (top dose mostly 46.1 µM), actives largely listed as inhibitors; also: nearly all actives have a fitted effect of over 55% in size
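Overnight (16 hr) co-exposure of 2,000 cells/well to 5-fluorouridine and compound at 37 °C preceded detection. Luciferase was quantified via ONE-Glo luminescence; loss of signal denotes inhibition.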
IL1B secr inh: blocks inflammasome-driven IL-1 beta release | THP-1 LPS/ATP IL-1B secretion, AlphaLISA, 16 h; stronger effect = lower value | activity change, % at 57.5 µM | 360,000 compounds, 4.7% hits | AID 743279; in the data active = activity change below about -50%; inconclusive = mostly about -30% to -49%
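THP-1 cells pretreated 1 hr with compounds (up to 57.5 uM final), then stimulated with LPS (250 ng/mL final) plus ATP (1.25 mM final); secreted IL-1B measured by AlphaLISA after 16 hr, decreased signal indicating inhibition.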
Giardia kill: kills Giardia lamblia; 340,000 compounds, 0.15% hits; Giardia lamblia trophozoite viability; AID 540267; activity change, % at 7.66 µM, hits read low; in the data active = activity change below about -80%; inconclusive = between about -30% and that limit;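 also: parasites exposed to compound for two days anaerobically before the ATP read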
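Trophozoite viability was measured as ATP-dependent luminescence, read 15-30 min after reagent addition. Before that, parasites at 100 cells/well were exposed to compounds for 48 h, anaerobically, at 37 deg C.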
DT40 TDP1 no CPT: qHTS for Inhibitors of human tyrosyl-DNA phosphodiesterase 1 (TDP1): qHTS in cells in absence of CPT; DT40 Tdp1-/- hTDP1 cells, no CPT, ATP luminescence, 48 h; Potency, µM (series often up to 46.2 µM), hits mostly inhibitors; AID 686978, 2013; 420,000 compounds, 15% hits; also: nearly all actives have a fitted effect of over 55% in size
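Chicken DT40 Tdp1-/- cells complemented with human TDP1, screened without camptothecin (DMSO vehicle only), 400 cells/well. Compounds pin-transferred, cells incubated at 37 °C for at least 48 hr. Growth read as ATP-dependent luminescence (CellTiter-Glo, 30 min at RT).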
TDP1 cell CPT: growth inhibition of DT40 Tdp1-/-;hTDP1 cells with camptothecin (screen for TDP1 inhibitors). Potency, µM (highest dose often 46.2 µM), actives largely listed as inhibitors. 420,000 compounds, 12% hits. chicken DT40 Tdp1-/-;hTDP1 cells + 20 nM CPT, ATP luminescence, 48 h; also: nearly all actives have a fitted effect of over 55% in size
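Chicken DT40 Tdp1-/- cells complemented with human TDP1, 400 cells/well, exposed to compounds plus 20 nM camptothecin for at least 48 h at 37 C; viability read as ATP content by CellTiter-Glo luminescence.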
Numbers stand for hits; - = inactive; ? = inconclusive; . = no result given. Unless noted, calls follow the shape of the dose curve; as a rule, active = well fitted curve in the direction sought with a large enough effect; inconclusive = small, poorly fitted or top-dose-only effect, or another doubt; inactive = no such curve, though single readings can be large; an effect the other way counts as inactive or inconclusive.

SMILES	TDP1 block	ELG1 DNA repair	IL1B secr inh	Giardia kill	DT40 TDP1 no CPT	TDP1 cell CPT
COC(=O)[C@]12CCCCC=C1N(Cc1ccccc1)C(=O)[C@H](CC(=O)N1CCN(C(=O)c3ccco3)CC1)C2	.	.	-	.	?	?
O=C(/C=C/c1ccccn1)c1ccc(Br)cc1O	-	-	-	-	18.4µM	20.6µM
COC(C)=O	-	.	.	.	-	-
O=C(Nc1ccc(C(=O)OCc2cc(=O)n3nc(C4CC4)sc3n2)cc1)c1cccc(Cl)c1	-	.	.	.	-	-
COc1ccccc1NC(=O)Cc1ccc(-c2ccccc2)cc1	-	-	-79.5	-	?	?
COCCn1c(C)cc(C(=O)COc2ccc(C)nc2[N+](=O)[O-])c1C	-	-	-	?	?	?
CCN(CC)S(=O)(=O)c1ccc(N2CCCC2)c(NC(=O)Cc2cc(OC)c(OC)c(OC)c2)c1	.	-	-	-	-	-
O=c1cc(-c2ccccc2)oc2ccc(O)cc12	-	?	-	?	?	?
Cc1cccnc1Nc1nc(-c2ccc(O)c(O)c2)cs1	-	?	-	-	3.7µM	3.3µM
COC(=O)c1ccccc1NC(=O)CSc1nnnn1CC(=O)O	.	?	-	-	-	-
O=C1OC[C@@H]2CCCN2C(=O)[C@H](CC(=O)N(CCO)Cc2ccccc2)C/C=C\CC[C@H]1Cc1ccc(F)cc1	-	-	-	-	?	23µM
COc1ccc(CNC(=O)COc2cc3c(c4oc(=O)cc(C)c24)CCC(C)(C)O3)cc1OC	.	?	?	-	23µM	21µM
C=C1C(=O)C=C2CN(C(=O)c3ccccc3)[C@@](Cc3ccc(OC)cc3)(C(=O)OC)[C@@H]12	-	.	.	.	.	.
COc1ccc(-c2oc3ncnc(NCCCN4CCOCC4)c3c2-c2ccc(OC)cc2)cc1	-	16.4µM	?	-	18.4µM	?
COc1ccc(C(CNC(=O)c2cccc(S(=O)(=O)N3CCCC3)c2)N2CCCC2)cc1 (stereo unspecified)	-	-	-	-	-	-
COc1ccc(NC(=S)Nc2ccccc2)c(OC)c1	-	-	-	-	-	?
Cc1ccc(Cn2c(C3CCCN3c3nc(-c4ccc(F)cc4)cs3)nc3cc(C(=O)NCCCO)ccc32)cc1 (stereo unspecified)	.	.	-	-	?	20.6µM
COc1ccc(Oc2c(-c3ccc(O)cc3O)n[nH]c2C)cc1	-	-	-	-	-	?
Cc1ccc(N2CC(NC(=O)C3CCCCC3)CC2=O)cc1 (stereo unspecified)	-	.	.	.	-	-
COc1ccc(CC(=O)NNC(=S)NC(=O)c2cc(OC)c(OC)c(OC)c2)cc1	.	.	-	.	7.31µM	9.2µM
CC(Sc1ccc2c(c1)OCCO2)C(=O)Nc1ccc(N2CCOCC2)cc1 (stereo unspecified)	-	?	-	-	-	-
Cc1c(Cl)cccc1NC(=O)NCCOCCn1c(=O)oc2ccccc21	-	.	.	.	7.3µM	8.2µM
Cc1cccc(N(CC(=O)NC2CCCCC2)C(=O)CCCC(=O)Nc2ccccn2)c1C	-	-	-	-	-	-
S=C(Nc1ccc(Cl)cc1)N(CCCN1CCOCC1)Cc1ccco1	-	-	-	-	-	-
O=C(CN1CCN(C(=O)C2CCCO2)CC1)Nc1ccc(Cl)c(Cl)c1 (stereo unspecified)	-	-	-	-	-	-
SMILES	TDP1 block	ELG1 DNA repair	IL1B secr inh	Giardia kill	DT40 TDP1 no CPT	TDP1 cell CPT
CCS(=O)(=O)N1CC(=O)N(c2cccc(C)c2C)C(C)(C(=O)NC2CCCCC2)C1 (stereo unspecified)	-	.	.	.	-	-
COc1ccc(C2C=C(c3ccccc3)Nc3nc(NC(=O)/C=C/c4ccc(Cl)cc4)nn32)cc1 (stereo unspecified)	-	.	.	.	12µM	15µM
COCOCCn1cc(CN2CCS(=O)(=O)N(Cc3ccc(-c4ccc(OC)nc4)cc3)C(C(C)C)C2=O)nn1 (stereo unspecified)	.	.	-	.	8.2µM	13µM
Cn1c(=O)n(Cc2ccc(F)cc2)c(=O)c2c1nc1n2CCCN1Cc1ccccc1	-	20.6µM	?	-	23.1µM	?
CC(=O)Nc1ccc(S(=O)(=O)NC2(C(F)(F)F)C(=O)Nc3c2c(=O)[nH]c(=O)n3-c2cccc(Cl)c2)cc1 (stereo unspecified)	-	.	.	.	-	-
CCOc1ccc(C(=O)Nc2ccc(-c3nc4ccccc4s3)c(C)c2)cc1OCC	-	.	.	.	-	-
Cc1cc(N2CCC(C)CC2)nc(NCc2ccccc2)n1	-	?	-90.1	-	16.4µM	?
COc1ccccc1N(C(=O)c1ccncc1)c1nc(-c2ccc([N+](=O)[O-])cc2)cs1	-	?	-	-	16µM	16µM
Cc1cc(C)n(CCCNC(=O)CCNS(=O)(=O)c2ccccc2C(F)(F)F)n1	-	-	-	-	-	-
CC(/C=N/NC(=O)c1cccs1)=C\c1ccccc1	-	?	-	-	8.2µM	-
COCCN(CC1CCCN(C2Cc3ccccc3C2)C1)C(=O)CCC(N)=O (stereo unspecified)	.	-	-52	-	?	-
Cc1ccc(S(=O)(=O)N(Cc2ccccc2)c2ccccc2C(=O)Nc2ccccc2C(=O)NCc2ccco2)cc1	-	-	-	-	?	23.1µM
O=C(Nc1ccc(F)cc1)c1nc[nH]c1C(=O)Nc1ccccc1[N+](=O)[O-]	-	?	-	-	1.3µM	?
CC(=O)CCc1ccc(OCC(O)CNC2CCCc3ccccc32)cc1 (stereo unspecified)	-	-	-	-	?	?
O=C1c2cccc3c([N+](=O)[O-])ccc(c23)C(=O)N1c1nccs1	-	?	-107.1	-	3.26µM	3.26µM
CCNC(=S)N1CCN(C(=O)C(Cc2ccccc2)NC(C)=O)CC1 (stereo unspecified)	-	?	-	-	-	-
Cc1onc(C(=O)Nc2c(C)n(C)n(-c3ccccc3)c2=O)c1[N+](=O)[O-]	.	-	-	-	-	-
C=CCOC(=O)Nc1nc(CCNC(=O)OCc2ccccc2)c(C(=O)OC)s1	.	.	-	.	-	-
Cc1ccc(S(=O)(=O)c2cn(CC(=O)Nc3cccc(C)c3)c3cc4c(cc3c2=O)OCO4)cc1	-	.	.	.	-	-
CCc1c(C)nc2ncnn2c1N1CCC(C(=O)N2CCN(c3ccc(F)cc3)CC2)CC1	-	23.1µM	-	-	14.6µM	16.4µM
C=CCOc1ccc(/C=C/C(=O)OCC(=O)N(C)CC(=O)Nc2ccccc2Cl)cc1	.	-	-	-	?	-
O=[N+]([O-])c1ccc(/C=N/Nc2ncccc2[N+](=O)[O-])s1	.	.	-	-93	1.3µM	1.5µM
Cc1cccc(S(=O)(=O)NC2CCN(C#N)C2)c1 (stereo unspecified)	-	.	.	.	.	.
CCN(C(=O)c1ccc2c(=O)n3c(nc2c1)CCCCC3)c1ccccc1C	-	?	-	-	?	?
C/C(Cl)=C\Cn1c(Nc2ccc(C)cc2)nc2c1c(=O)n(C)c(=O)n2C	-	5.2µM	-	-	?	?
O=C(NCC(c1ccc(F)cc1)N1CCOCC1)c1cccc(Br)c1 (stereo unspecified)	-	-	?	-	?	?
COC(=O)c1cc(OC)c(OC)cc1NC(=O)c1ccco1	-	23µM	-62	-	?	?
CN(Cc1ccccc1)C(=S)NC(=O)c1ccc(-c2ccccc2)cc1	-	?	-	-	4.61µM	4.61µM

Source: PubChem (National Center for Advancing Translational Sciences (NCATS))
